This is a sample that favours compounds with a hit; in the whole collection about 21% have one here.
Pf growth 48h: inhibits P. falciparum growth in the first generation, 48 h. P. falciparum luciferase growth in erythrocytes, 48 h. Potency, µM (series often up to 28.7 µM), inactives show at the highest dose activity change, negative = inhibition, actives largely listed as inhibitors. 310,000 tested, 5.9% active. AID 504832; also: potency is read from the fitted curve at half-maximal effect; % is scaled to controls: 0 for no effect and ±100 for the full control effect
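Erythrocytes infected with P. falciparum carrying an integrated firefly luciferase reporter (2% hematocrit, 0.1% parasitemia final) were exposed to compounds in RPMI 1640 with 0.5% Albumax at 37 C, 5% CO2. Growth inhibition was scored as reduced luminescence.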
Pf growth 96h: P. falciparum growth inhibition at 96 hour, primary screen for plastid delayed-death inhibitors. Potency, µM (titrated, usually from 28.7 µM), without a hit: top-dose activity change, negative = inhibition, most hits filed as inhibitors. AID 504834. 320,000 tested, 6.9% active. P. falciparum luciferase reporter growth, 96 h; also: potency is read from the fitted curve at half-maximal effect; % is scaled to controls: 0 for no effect and ±100 for the full control effect
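P. falciparum expressing integrated firefly luciferase, in erythrocytes at 2% hematocrit, 0.05% parasitemia, incubated with compounds 96 h at 37 C, 5% CO2. Growth inhibition read as loss of luminescence; two-generation exposure targets delayed-death apicoplast inhibitors.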
Giardia FBPA inh: blocks Giardia fructose-bisphosphate aldolase activity; purified Giardia FBPA; AID 2451; Potency, µM (titrated, usually from 59.6 µM), without a hit: at the top dose activity, negative = inhibition, actives largely listed as inhibitors; 290,000 tested, 0.71% active; A8B2U2; also: potency is read from the fitted curve at half-maximal effect; % is scaled to controls: 0 for no effect and ±100 for the full control effect; nearly all actives have a fitted effect of over 55% in size
Target sequence (A8B2U2 whole entry, looked up): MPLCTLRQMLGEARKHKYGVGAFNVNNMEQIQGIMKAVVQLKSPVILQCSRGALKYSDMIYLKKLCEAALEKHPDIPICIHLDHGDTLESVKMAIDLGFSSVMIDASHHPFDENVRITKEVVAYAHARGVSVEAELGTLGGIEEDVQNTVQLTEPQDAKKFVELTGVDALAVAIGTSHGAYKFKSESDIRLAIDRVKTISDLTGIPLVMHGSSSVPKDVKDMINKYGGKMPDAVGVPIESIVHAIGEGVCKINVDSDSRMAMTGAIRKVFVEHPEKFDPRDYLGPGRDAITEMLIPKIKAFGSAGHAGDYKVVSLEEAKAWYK
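40 nM FBPA preincubated 10 min at RT with compound (up to 57.5 uM final), then substrate plus GAPDH/TPI/NAD/arsenate coupling and diaphorase/resazurin added. Fluorescence read after 20 min at RT, 525/598 nm.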
NS1 function inh: influenza NS1 inhibition; Potency, µM (highest dose often 46.1 µM), without a hit: top-dose activity, positive = more growth; 270,000 tested, 0.4% active; calls by dose curve; also: potency is read from the fitted curve at half-maximal effect; actives are rising curves; nearly all actives have a fitted effect of over 50% in size
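Recovery from NS1-induced slow growth read by OD600 in budding yeast switched to galactose assay medium (pH 6.0, -URA) at 1:100 dilution. Compound 23 nl per well; the matching strain lacking NS1 serves as control.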
Shiga toxin inh: Shiga toxin inhibition | Vero cells, Shiga toxin protein synthesis inhibition reporter | inhibition, % at 38.7 µM | 290,000 tested, 9.2% active; in the data active = inhibition mostly above about 28%, no sharp cut-off; inactive = mostly below about 43%; also: 0% is about no effect
CHX counter: counter-screen for Shiga toxin inhibitors: cycloheximide protein synthesis inhibition; max response, %; AID 2314; 300,000 tested, 12% active; cell reporter, cycloheximide protein synthesis inhibition counterscreen; in the data active = max response mostly above about 13%, no sharp cut-off; inactive = mostly below about 14%; also: read at 38.3 µM for the half of the compounds with a filed dose; 0% is about no effect
An asterisk follows results filed as active; i = inactive; u = inconclusive; x = no result given; [ ] = remark or other dose. Unless noted, calls follow the shape of the dose curve; as a rule, active = well fitted curve in the direction sought with a large enough effect; inconclusive = small, poorly fitted or top-dose-only effect, or another doubt; inactive = no such curve, though single readings can be large; an effect the other way counts as inactive or inconclusive.

SMILES | Pf growth 48h | Pf growth 96h | Giardia FBPA inh | NS1 function inh | Shiga toxin inh | CHX counter
COc1cccc(C(=O)C2CCCN(Cc3cccc(OCCO)c3)C2)c1 (centres undefined) | u | 4.65µM* | 1.2% | -4.0% | -3.6 | -2.9
CC(Sc1nc(-c2ccccc2)cc(C(F)(F)F)n1)C(=O)N1CCCC1 (centres undefined) | 2.8% | u | 2.4% | 3.5% | -13.0 | -6.4
C=C(CO)C1Cc2c(ccc3c(=O)c4c(oc23)COc2cc(OC)c(OC)cc2-4)O1 (centres undefined) | x | x | 3.7% | x | x | x
O=C(Nc1nc2ccc(S(=O)(=O)N3CCCC3)cc2s1)c1ccco1 | 23.4% | 67.8% | 19.1% | 17.1% | -0.7 | 14.8
O=C(NCc1ccco1)c1ccc(S(=O)(=O)N2CCCCCC2)cc1 | 8.28µM* | 10.4µM* | x | x | x | x
COc1ccc(NC2=C(Cl)C(=O)N(CCc3ccccc3)C2=O)cc1 | 65.7% | -16.7% | 0.7% | 10.0% | 53.0 | 26.0*
O=C(c1ccc(C(F)(F)F)cc1)C1CCCN(C(=O)CCn2cncn2)C1 (centres undefined) | 4.1% | u | -2.6% | 3.1% | 6.2 | 18.0
CCOc1ccc(S(=O)(=O)N2CCCCC2)cc1NC(=O)c1c(CC)noc1C | u | 12.4% | x | x | x | x
O=[N+]([O-])c1nn(-c2ccc3c(c2)OCCO3)n(O)c1=NCCC1=CCCCC1 | -11.7% | u | -4.9% | -3.6% | 49.5 | 24.7*
CC(C)(C)c1cc(CCC(=O)NCCc2ccccn2)cc(C(C)(C)C)c1O | u | 11.7µM* | 1.4% | -2.6% | 18.2 | 11.9
CCCCCC[n+]1c(-c2ccccc2)csc1Nc1ccccc1 | 3.29µM* | u | 5.7% | -31.6% | -5.9 | -6.9
CC(=O)N1CCc2cc(S(=O)(=O)CCC(=O)NCCc3ccc(Cl)cc3)ccc21 | u | -0.8% | 3.3% | -1.7% | 1.7 | 4.3
COc1ccccc1NS(=O)(=O)c1ccc(C(=O)Nc2ncccc2O)cc1 | 4.65µM* | u | x | x | x | x
CN(C)c1cccc(C(=O)NNC(=O)CSc2ccccc2)c1 | 6.0% | 15.0% | 9.6% | -10.5% | 25.6 | 12.8*
COC(=O)C1=C(c2ccc(OC(F)(F)F)cc2)C[C@@H]2CC[C@H]1N2C(=O)NCc1cccc2ccccc12 | 1.65µM* | 1.85µM* | x | x | x | x
COc1ccc2oc(C)c(C(=O)NN)c2c1 | 13.7% | x | -18.4% | -0.2% | -3.6 | -2.9
Cc1ccc(NC(=O)C2COc3ccccc3O2)cc1C (centres undefined) | 98.1% | u | -0.3% | -38.7% | x | 25.7*
C[C@H]1CCC(=O)N([C@H](COc2ccccc2)Cc2ccccc2)CC1 | u | u | -4.4% | -57.7% | -0.9 | -2.4
Cc1ccccc1NC(=S)N(Cc1cccnc1)Cc1ccco1 | u | 1.85µM* | 1.2% | 4.9% | -7.2 | -2.0
C[C@@H](O)[C@H]1C(=O)N2C(C(=O)O)=C(S[C@@H]3CN[C@H](C(=O)N(C)C)C3)[C@H](C)[C@H]12 | -4.4% | 1.2% | -17.5%[21.7 µM] | x | x | x
Fc1ccccc1N1CCN(C2CCCN(Cc3ccccc3C(F)(F)F)C2)CC1 (centres undefined) | 0.0% | 13.4% | -1.1% | -2.2% | -12.6 | -1.5
O=C(Cn1cnc([N+](=O)[O-])c1)Nc1cc(Oc2ccc(Cl)cc2Cl)cc([N+](=O)[O-])c1 | 13.1µM* | -18.4% | -1.6% | u | 13.4 | 0.6
CN1CCN(C(=O)c2cc(-c3ccc(O)cc3)on2)CC1 | x | x | x | 18.7% | x | x
O=C(Nc1ccc(-c2n[nH]c(=S)o2)cc1)c1ccccc1Br | 33.8% | u | -7.5% | 7.6% | 6.7 | -2.2
COC(=O)c1ccc(CSc2nnc(CNC(=O)COc3ccc(Cl)cc3)o2)o1 | -11.8% | 5.86µM* | -0.2% | -5.0% | -19.8 | -2.0
SMILES | Pf growth 48h | Pf growth 96h | Giardia FBPA inh | NS1 function inh | Shiga toxin inh | CHX counter
COC(=O)c1c(NC(=O)c2ccco2)sc2c1CC(C)(C)NC2(C)C | -1.0% | 16.5µM* | x | 22.2% | -18.6 | 5.1
Cc1ccc(NC(=O)Nc2nnc(Cc3ccc([N+](=O)[O-])cc3)s2)cc1 | -1.4% | u | 4.1% | -1.1% | 77.2* | 50.0*
Cc1ccc(-c2noc(CCC(=O)Nc3cccc(C#N)c3)n2)cc1 | u | u | -5.4% | -49.4% | 33.7* | 33.8*
Cc1occc1C(=O)Nc1ccccc1 | x | x | 1.3% | x | 32.6* | 27.5*
Cc1nc(SCC(=O)NCC2CCCO2)c2cc(-c3ccccc3)sc2n1 (centres undefined) | u | 12.1% | x | x | x | x
COc1cc(C(=O)Nc2ccc(N3CCOCC3)cc2)ccc1OCc1c(C)noc1C | u | u | 2.5% | 5.8% | 20.2 | -0.7
Oc1ccc(-[n+]2c(-c3ccccc3)cc(-c3ccccc3)cc2-c2ccccc2)cc1 | 0.37µM* | 0.131µM* | x | x | x | x
COc1ccc(/C=C/C(=O)c2ccc(OC)cc2OC)c(OC)c1 | u | 3.7µM* | -5.0% | -6.3% | 4.0 | 6.6
O=C(CCN1C(=O)/C(=C/c2ccc(F)cc2)SC1=S)Nc1cccnc1 | 8.4% | 4.9% | 4.2% | -8.4% | -3.8 | -7.3
Cc1cc(F)ccc1NC(=O)CS(=O)(=O)c1cccc2nsnc12 | x | x | x | x | -5.0 | -5.4
CC(C)[C@@]1(NC(=O)[C@@H]2C=C3c4cccc5[nH]cc(c45)C[C@H]3N(C)C2)O[C@@]2(O)[C@@H]3CCCN3C(=O)[C@H](Cc3ccccc3)N2C1=O | 2.94µM* | 2.33µM* | u | u | -13.1 | -1.8
COc1cccc(/C=C/C(=O)c2ccc3c(c2)OCCO3)c1OC | 74.8% | 0.0% | 16.3% | -7.8% | x | 47.2*
O=[N+]([O-])c1nn(-c2ccc3c(c2)OCCO3)n(O)c1=NCc1ccc(F)cc1Cl | 339.3% | 18.5% | 2.1% | x | 131.0* | 49.6*
Cc1cccn2c(=O)c(C(=O)NCCCN3CC(C)CC(C)C3)c(O)nc12 (centres undefined) | 2.08µM* | 0.828µM* | x | x | x | x
CCOCCCN(C)C1CCN(S(=O)(=O)c2csc(C(N)=O)c2)CC1 | 18.1% | u | -6.1% | -4.8% | -5.7 | -4.9
CC1CCN(CC[S-])CC1.O.O.[Cl][Pt] | x | x | x | 5.4% | x | x
Cc1ccc(NC(=O)CC(=O)Nc2ccc(C)cc2C)c(C)c1 | 8.0% | 0.5% | 0.6% | -5.5% | 2.8 | 7.4
COc1ccccc1C(=O)O/N=C(\N)c1ccccn1 | -28.0% | i | -16.0% | -35.2% | 33.8 | 22.4*
Cc1ccc2nc(NC(=O)CN3CCN(c4ccccn4)CC3)sc2c1 | 31.5% | 53.1% | 6.7% | 1.1% | 15.8 | -2.8
COc1cc2c(cc1OC)CN(C1CCCN(Cc3cc(Cl)ccc3O)C1)CC2 (centres undefined) | u | 9.28µM* | -13.1% | -9.1% | -13.2 | -1.6

Screening results deposited in PubChem by National Center for Advancing Translational Sciences (NCATS).
